Tau fluor cs: counter-screen for tau fibril formation inhibitors. tau K18 P301L Alexa594 fluorescence, heparin fibrillization. Potency, µM (top dose mostly 57.7 µM), for inactives: at the top dose activity change, negative = decrease. actives 0.93% (n = 280,000); further: nearly all actives have a fitted effect of over 55% in size
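Human tau K18 P301L (15 uM unlabeled, 0.24 uM Alexa 594-labeled) in 100 mM sodium acetate pH 7 with 20 uM heparin, 6 hr at 37 C. ThT 30 uM added, 1 hr ambient; Alexa 594 FP and total fluorescence read at 555/632 nm.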
RORgamma inh: blocks mouse ROR gamma transcriptional activity; actives 5.4% (n = 310,000); Drosophila S2 Gal4-RORgamma UAS-luciferase reporter, 20 h; Potency, µM (highest dose often 53.6 µM), without a hit: at the highest dose activity change, negative = inhibition, actives largely listed as inhibitors; AID 2551; P51450; further: nearly all actives have a fitted effect of over 60% in size
Target sequence (P51450 whole entry, looked up, the tested form may be a part): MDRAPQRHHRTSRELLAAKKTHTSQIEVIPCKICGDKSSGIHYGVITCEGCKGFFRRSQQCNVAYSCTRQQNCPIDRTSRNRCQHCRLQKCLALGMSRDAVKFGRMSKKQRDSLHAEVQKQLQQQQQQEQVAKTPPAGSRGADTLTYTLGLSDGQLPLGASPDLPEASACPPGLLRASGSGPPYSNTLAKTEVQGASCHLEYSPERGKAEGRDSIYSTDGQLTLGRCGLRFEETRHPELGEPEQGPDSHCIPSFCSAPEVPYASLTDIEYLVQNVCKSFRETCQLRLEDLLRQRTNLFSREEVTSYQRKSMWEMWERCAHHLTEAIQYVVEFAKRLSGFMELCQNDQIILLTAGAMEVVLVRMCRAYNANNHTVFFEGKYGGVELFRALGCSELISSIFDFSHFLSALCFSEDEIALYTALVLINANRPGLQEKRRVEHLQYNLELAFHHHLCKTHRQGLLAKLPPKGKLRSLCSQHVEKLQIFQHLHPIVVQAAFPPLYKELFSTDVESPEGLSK
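In this cell-based reporter format, copper sulfate (700 uM final) drives Gal4–ROR gamma fusion expression from a metallothionein promoter in Drosophila Schneider cells; compounds preincubated 1 hr, reporter read after 20 hr at ambient temperature.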
Tau FP inhib: tau fibrillization inhibition (FP) | P10636 | K18 P301L tau heparin fibrillization, Alexa594 FP, 6 h | Potency, µM (titrated, usually from 57.7 µM), without a hit: at the highest dose activity, negative = inhibition, usual class: inhibitors | actives 0.39% (n = 280,000) | AID 1468; further: nearly all actives have a fitted effect of over 55% in size
Target sequence (P10636 561-689 P618L limits assumed): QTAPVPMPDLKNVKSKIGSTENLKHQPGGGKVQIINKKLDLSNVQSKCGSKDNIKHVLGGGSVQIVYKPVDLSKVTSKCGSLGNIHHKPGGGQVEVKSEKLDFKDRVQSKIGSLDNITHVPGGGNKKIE
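Human K18 P301L fragment (15 uM unlabeled plus 0.24 uM Alexa 594-labeled) in 100 mM sodium acetate pH 7 with compound, aggregation induced by 20 uM heparin for 6 hr at 37 C. ThT (30 uM) added for 1 hr, then Alexa 594 FP read.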
Tau fibril ThT: tau fibrillization inhibition (ThT binding); P10636; recombinant tau K18 P301L (four-repeat tau fragment), heparin-induced fibrillization, ThT fluorescence; Potency, µM (highest dose often 57.4 µM), inactives show top-dose activity, negative = inhibition, actives largely listed as inhibitors; actives 2.1% (n = 270,000); further: nearly all actives have a fitted effect of over 55% in size
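Heparin-induced (20 uM) aggregation of recombinant human K18 P301L tau, 15 uM unlabeled with 0.24 uM labeled, pH 7 acetate buffer, 6 hr at 37 C with compound. Fibrils quantified by 30 uM ThT fluorescence after 1 hr ambient incubation.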
VP16 counter: inhibits Gal4-VP16 luciferase reporter, ROR gamma counter-screen | Potency, µM (highest dose often 53.6 µM), for the others: at the top dose activity, negative = inhibition, usual class: inhibitors | actives 3.5% (n = 310,000) | Drosophila S2 Gal4-VP16 UAS-luciferase, luminescence, 20 h;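 further: Gal4-VP16 expression switched on by copper sulfate through the metallothionein promoter; nearly all actives have a fitted effect of over 50% in size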
The depositor's hits bear a star; ? = inconclusive; nt = no result shown; [ ] = dose if it differs, or a comment. Rows were chosen to be rich in hits. Some 7.3% of all compounds tested hit in one or more screens of this group. The call rests on the fitted dose curve; in most records, active means well fitted curve in the direction sought with a large enough effect; inconclusive means small, poorly fitted or top-dose-only effect, or another doubt; inactive means no such curve, though single readings can be large; an effect the other way counts as inactive or inconclusive. On the % scale 0 is the no-effect control and ±100 the full control effect; potency means the concentration at half of the fitted maximal effect.

SMILES	Tau fluor cs	RORgamma inh	Tau FP inhib	Tau fibril ThT	VP16 counter
Cc1ccc(-n2c(C)cc(/C=N/NC(=O)CC3(C)OCCO3)c2C)c(C)c1	-9%	-11%	-8%	-20%	6%
O=C1c2ccccc2NC2(CCCCC2)N1c1ccc(O)cc1	1%	?	-3%	-3%	0%
C=C[C@](C)(O)CCC1C(=C)CC(OC(C)=O)C2C(C)(C)CCCC12C (some centres undefined)	-13%	1.1µM*	-4%	?	-17%
C=CCc1cccc(CNc2cnc3ccccc3c2)c1O	nt	?	nt	nt	7.1µM*
Cc1ccc2occ(CC(=O)Nc3ccc(S(N)(=O)=O)cc3)c2c1	-6%	nt	-6%	-2%	nt
CCCCCC(=O)/C=C/[C@@H]1[C@@H](C/C=C\CCCC(=O)O)[C@@H](O)C[C@H]1O	-1%	7%	2%	-6%	-2%
O=C(Cn1nc(-c2ccc(Cl)cc2)ccc1=O)NCc1ccccc1Cl	-24%	nt	-6%	-6%	nt
COc1ccccc1CNC(=S)NCc1ccc(Cl)cc1	nt	4µM*	nt	nt	7.1µM*
Cc1nnsc1C(=O)NC1CCCc2c1cnn2-c1ccccc1F (centres undefined)	nt	17%	nt	nt	10µM*
Cc1cc(O)c2c(c1O)C(=O)c1c(O)cc(C)c(O)c1C2=O	-27%	-11%	-15%	?	-3%
Cc1ccc(S(=O)(=O)N2CCN(C(=O)CSc3nc(N)cc(=O)[nH]3)CC2)c(C)c1	11%	0%	5%	1%	0%
COc1cc(C(=O)NCc2nc3cccnc3n2Cc2ccc(C)cc2)cc(OC)c1OC	-11%	nt	-6%	-8%	nt
Cc1cc(C)c(S(N)(=O)=O)c(C)c1-n1cnnn1	6%	8.9µM*	4%	-3%	3%
Cc1cc(=O)oc2cc(OC3C=CC(C#CC(C)(C)C)OC3CO)ccc12 (centres undefined)	-7%[11.6 µM]	4%[10 µM]	?	-1%[11.5 µM]	-1%[10 µM]
COc1ccc(/C=C/C2=C[C@]3(C)C[C@]2(C)[C@H](c2ccc(OC)cc2)CC3=O)cc1	1%	24%	5%	5%	3%
Cn1nnnc1SCC(=O)Nc1ccccn1	-8%	6%	0%	-6%	14%
N[C@H](CSSC[C@@H](N)C(=O)O)C(=O)O	nt	-28%	nt	nt	6%
Cc1cccc(OCCSc2nnc(-c3cccs3)o2)c1	-23%	nt	-6%	?	nt
COc1cc(C(=O)NCCC(=O)N2CCCCC2)cc(OC)c1OC	nt	12%	nt	nt	0%
CCOc1cc(-c2cc(-c3ccccc3)nc(N)c2C#N)ccc1O	?	-8%	-13%	-23%	-7%
Cn1cc(O)nc1NC(=O)Nc1cccc(Cl)c1	nt	?	nt	nt	21%
CCOc1ccccc1NS(=O)(=O)c1ccc2oc(=O)c3ncn(C)c3c2c1	1%	nt	-4%	11%	nt
COc1ccccc1-c1cncnc1NCc1ccccc1	nt	1%	nt	nt	-13%
COc1ccc(NC(=O)NCc2cccnc2)cc1	nt	16%	nt	nt	1%
CN(C)c1ncc2ncc(=O)n(C)c2n1	nt	-23%	nt	nt	-14%
SMILES	Tau fluor cs	RORgamma inh	Tau FP inhib	Tau fibril ThT	VP16 counter
Cc1cccc(N2CCN(C(=O)CN3C(=O)COc4ccc(S(=O)(=O)N5CCC(C)CC5)cc43)CC2C)c1 (centres undefined)	-9%	nt	10%	-11%	nt
O=C(CSC(=S)N1CCN(c2ccccc2)CC1)Nc1nc(-c2ccccc2)c(-c2ccccc2)o1	-5%	10µM*	12%	-6%	-7%
O=C(Nc1nc(-c2ccccn2)cs1)c1ccc(S(=O)(=O)N2CCCCC2)cc1	-9%	1.6µM*	-7%	-14%	6.3µM*
CCC(Sc1nncn2c1cc1oc(C)cc12)C(=O)Nc1ccc(F)cc1 (centres undefined)	?	nt	-12%	?	nt
CC[C@H]1C(c2ccccc2)=NN(c2ccccc2)[C@@H]1CO	?	-14%	?	-19%[81.4 µM]	?
COc1ccccc1-c1nnc(NC(=O)CSc2nncn2C)s1	6%	8.9µM*	9%	3%	?
CCOn1c(-n2nc(C)cc2C)nc2ccccc2c1=O	-5%	-35%	4%	-13%	6%
CCCCNC(=S)N/N=C/C1=CCC2CC1C2(C)C (centres undefined)	-9%	1.1µM*	5%	-10%	0.89µM*
O=C(Nc1cccc(S(=O)(=O)N2CCCCCC2)c1)c1ccc2ccccc2n1	?	?	-20%	-6%	?
CC(C)CCNC(=S)Nc1ccc([N+](=O)[O-])cc1	?	?	?	-13%	?
NC(=O)N/N=C/c1ccc(-c2cccc(C(F)(F)F)c2)o1	-13%	31%	2%	-11%	-2%
O=C(/C(=C/O)N=Nc1ccccc1)c1ccco1	-13%	17%	6%	20µM*	-19%
CCOc1ccc(C(=O)NCCS(=O)(=O)N2CCN(c3cccc(Cl)c3)CC2)cc1	-1%	nt	-11%	-8%	nt
COc1ccccc1-c1nc(-c2ccccn2)no1	-14%	2.5µM*	-8%	-8%	7.1µM*
O=C(CC12CC3CC(CC(C3)C1)C2)N/N=C/c1ccc([N+](=O)[O-])o1	-20%	10µM*	?	-7%	?
COc1ccc(/C=N/N=C/c2ccc(OC)c(OC)c2)cc1OC	4%	-11%	-7%	-13%	-10%
COC(=O)Cc1ccc(NC(=S)NCCC(C)C)cc1	0%	10µM*	-5%	-3%	?
CCOC(=O)[C@@H]1[C@H]2COc3cc(OC)ccc3[C@@H]2N2C(=O)N(c3ccc(C)cc3)C(=O)[C@@]12C	nt	5µM*	nt	nt	1%
Fc1ccc(NC(=S)NN=C2CCCCCC2)cc1	-16%	4.5µM*	3%	-20%	18µM*
CCOc1ccc(NC(=S)NC(=O)c2c(Cl)c(C)nn2C)c([N+](=O)[O-])c1	-12%	10µM*	-10%	-14%	?
N#CC1=C(N)C(C#N)(C#N)[C@H](c2cccnc2)[C@H]2CN(C(=O)OCc3ccccc3)CC=C12	-16%	?	?	16µM*	?
